High-throughput results: PubChem, several laboratories
tim23-1 inh: growth inhibitors of tim23-1 mutant yeast, primary screen, luminescence, uHTS. S. cerevisiae tim23-1 growth, BacTiter-Glo luminescence, 24 h. inhibition, % at 20 µM. 1.3% of 330,000 active;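 active = growth inhibition of the mutant yeast at or above 50%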;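 note: temperature-sensitive mutant grown at 25 °C; plate controls were DMSO-treated mutant yeast for no effect and medium wells lacking yeast for full effect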
NLRP3 yeast inh: NALP3 inflammasome inhibitors in reconstituted yeast, primary screen, luminescence, uHTS | inhibition, % at 10 µM | AID 2825, 2010 | 0.39% of 330,000 active | Yeast reconstituted NLRP3/ASC/caspase-1, beta-gal luminescence, 24 h;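 active = inhibition of 50% or more; inactive = inhibition below 50%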;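 note: plate controls were induced DMSO wells for no effect and uninduced yeast grown without galactose for full effect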
TIM10 inh: growth inhibitors of isogenic TIM10 control yeast, primary screen, counter-screen for tim10-1 yeast inhibitor project, luminescence, uHTS | inhibition, % at 10 µM | AID 463195, 2010 | S. cerevisiae TIM10 strain growth, BacTiter-Glo luminescence, 24 h | 1.4% of 330,000 active;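 active = inhibition of 40% or more at the single tested concentration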;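 note: wild-type TIM10 isogenic control strain grown at permissive 25 °C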
tim10-1 inh: growth inhibitors of tim10-1 mutant yeast, primary screen, luminescence, uHTS. S. cerevisiae tim10-1 ts strain growth, BacTiter-Glo, 24 h. inhibition, % at 20 µM. 2.2% of 330,000 active;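 active = inhibition of at least 40%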;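 note: mutant grown at 25 °C; 0% = DMSO wells with yeast and 100% = wells holding no yeast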
CR mimetic SO: reduction of superoxide in aged yeast, primary screen, HTS | S. cerevisiae aged cells, superoxide DHE fluorescence; hits give low values | superoxide response (% of plate mean), % at 10 µM | 0.18% of 330,000 active | AID 2690, 2010;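 active = superoxide response under a set limit, about three screen SD below normal, cut at about 65% in these data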;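 note: yeast aged for seven days with compound at 30 °C before DHE staining; 100% = average MFI of all compound-treated wells on the plate with controls excluded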
NALP3 yeast conf: NALP3 inhibitors retested in yeast, confirmation, luminescence, single concentration. shares compounds with NLRP3 yeast inh. 81% of 1,300 active. yeast expressing human NALP3. AID 435006, 2010. inhibition, % at 10 µM; in the data active = inhibition above about 48%
Casp1-ASC yeast: CASP1-PYCARD signaling inhibition in yeast, confirmatory test, counterassay for NLRP3 inhibitor program, one-dose; shares compounds with NLRP3 yeast inh; yeast expressing Caspase-1-ASC, luminescence counter screen; inhibition, % at 10 µM; 66% of 1,000 active; AID 488784, 2010
NALP3 retest: NALP3 inhibitors in yeast, repeat test, confirmation, luminescence, single concentration, retest; inhibition, % at 10 µM; 53% of 1,000 active; shares compounds with NLRP3 yeast inh; yeast expressing human NALP3, luminescence read-out
An asterisk follows results filed as active; · = no result shown. Most compounds without a hit are left out; they make up all but 3.8% or so of the library. Cut-off read from the data, not from the text of the source, unless noted: active = inhibition above about 50%; inactive = the rest.

SMILES	tim23-1 inh	NLRP3 yeast inh	TIM10 inh	tim10-1 inh	CR mimetic SO	NALP3 yeast conf	Casp1-ASC yeast	NALP3 retest
COc1ccc(-c2csc3ncnc(N4CCN(S(=O)(=O)c5ccc(C(C)=O)cc5)CC4)c23)cc1	30	7	20	32	84	·	·	·
CC(C(=O)NCCC1=CCCCC1)c1ccc([N+](=O)[O-])cc1 (stereo unspecified)	-14	51*	-6	17	81	61*	48	29
C/C(=N\NC(=O)C(C)Nc1cccc(Cl)c1)c1ccc([N+](=O)[O-])cc1 (stereo unspecified)	24	0	16	4	111	·	·	·
c1ccc2c(c1)-c1cccc3c1c-2cc1ccccc13	21	-4	16	15	107	·	·	·
Cc1ccccc1NC(=O)c1c2c(nc3ccccc13)CCC2	-21	13	1	2	96	·	·	·
CCCCCCCCCCS(=O)(=O)N/N=C/c1ccc(O)cc1	-21	50*	21	31	102	70*	44	47
Cn1c(=O)[nH]c(=O)c2c1nc(N1CCCCC1)n2CC(O)COc1ccccc1 (stereo unspecified)	17	-2	-2	9	100	·	·	·
CC1(c2nnc(-c3ccccc3)o2)CC(c2c(Cl)cccc2Cl)=NO1 (stereo unspecified)	30	55*	-36	-1	103	71*	32	37
O=C(NCC(Cl)c1ccc2ccccc2c1)c1c(F)cccc1F (stereo unspecified)	24	2	1	33	110	·	·	·
Fc1ccc2c(c1)C1OCCCC1C(c1ccccc1)N2 (stereo unspecified)	24	62*	5	-14	83	32	·	·
Cc1cc(C)cc(C(=O)Nc2nc3ccccc3[nH]2)c1	47	52*	13	11	76	52*	61*	47
Cc1ccc([N+](=O)[O-])cc1NC(=O)c1ccc(C(C)(C)C)cc1	23	57*	17	25	98	51*	44	28
COc1ccc(C(=O)NNC(=S)NC(=O)c2cccs2)cc1	28	56*	3	4	141	71*	27	44
COc1ccc(-c2cc(=Nc3ccc(C(=O)O)cc3)c3cc(C)ccc3o2)cc1	27	53*	29	32	83	72*	57*	41
CCN(CC(=O)Nc1ccc2c(c1)OCCO2)C(=O)CN1C(=O)NC(C)(c2ccc(C)cc2)C1=O (stereo unspecified)	-9	10	5	0	78	·	·	·
CCOc1ccc(-c2c(C(=O)N/N=C/c3cccc(Br)c3)nnn2-c2nonc2N)cc1	0	7	-3	-2	103	·	·	·
COc1cccc(NC(=O)c2cnn(-c3ccccc3)c2C)c1	22	51*	1	-3	94	59*	50	44
COc1ccc(Cl)cc1NC(=O)C1CCN(S(C)(=O)=O)CC1	3	3	-5	-15	98	·	·	·
CC(=O)Nc1ccc(NC(=O)c2nc(S(=O)(=O)Cc3ccccc3)ncc2Cl)cc1	12	5	5	0	116	·	·	·
O=C1C(=C(c2ccccc2)c2ccccc2)Nc2ccccc21	27	62*	6	-11	69	8	·	·
Cc1nn(C)cc1CN(C)C(=O)c1cc(-c2ccccc2)nc2ccc(Br)cc12	25	15	15	20	78	·	·	·
COc1ccccc1-c1ccc(SCc2ccc(C)cc2)nn1	8	54*	-10	3	104	59*	52*	55*
O=C1Nc2ccccc2S/C1=C/c1cccs1	31	65*	19	-3	75	-1	·	·
O=C(c1cccnc1)N1CCC(Oc2ccc(C(=O)N3CCCCO3)cc2)CC1	11	9	-5	7	112	·	·	·
CCN1CCN(c2ccc(Cl)cc2NC(=O)c2ccc(-n3nc(C)cc3C)cc2)CC1	16	51*	1	9	99	44	39	32
